Experimental data from PubChem BioAssay AID686978 (National Center for Advancing Translational Sciences (NCATS), 2013).
About 64,000 (15%) of roughly 420,000 compounds were called active. About 27% were inconclusive and are not listed. Calls come from the whole dose curve; as a rule, active = well fitted inhibition curve with a large enough effect; inconclusive = small, poorly fitted or top-dose-only effect; inactive = flat fitted curve, though single readings scatter. Not all results are given here.

assay: qHTS for Inhibitors of human tyrosyl-DNA phosphodiesterase 1 (TDP1): qHTS in cells in absence of CPT; conditions: DT40 Tdp1-/- hTDP1 cells, no CPT, ATP luminescence, 48 h; activity change, negative = growth inhibition: at 46.2 µM (top of the series); note: nearly all actives have a fitted effect of over 55% in size
Method in brief: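 Stably hTDP1-transfected Tdp1-null chicken DT40 cells were treated with library compounds minus camptothecin and grown for at least 48 hr at 37 °C, after which cellular ATP was quantified by luminescence.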
% is set by controls: 0 for no effect and ±100 for the full control effect; potency is the fitted concentration of half-maximal effect.

SMILES | activity change, negative = growth inhibition | Potency
CC(C)N1C(=O)N(c2ccccc2)C(C)(O)CC1(C)C (centres undefined) | -9.56% (inactive) | 
O=C(CNCc1ccco1)Nc1cc(S(=O)(=O)N2CCOCC2)ccc1N1CCCC1 | -0.457% (inactive) | 
O=C(CSc1nnc(-c2cccnc2)n1CCc1ccccc1)NCc1ccccc1 | -0.184% (inactive) | 
COc1ccccc1-n1cnc2cc(C(=O)NCC3CCCO3)ccc21 (centres undefined) | -7.49% (inactive) | 
CC(C)c1ccc(NC(=O)CCN2C(=O)c3ccc([N+](=O)[O-])cc3C2=O)cc1 | -9.27% (inactive) | 
Cc1ccc(S(=O)(=O)N2[C@@H](c3ccc(Br)cc3)C(C(=O)O)=C[C@H]2CC2CCCC2)cc1 | -12.9% (inactive) | 
CC(C)NC(=O)C1(C)CCCCCN1C(=O)c1ccc(-c2ccccc2)cc1 (centres undefined) |  | 9.2 µM (active)
C=CCn1c(SCC(N)=O)nnc1-c1cc2c(s1)CCC(CC)C2 (centres undefined) | -16.5% (inactive) | 
Cc1ccc(CNC(=O)C2CCCN2C(=O)NCc2ccccc2)cc1 (centres undefined) | -7.07% (inactive) | 
Cc1ccc(NC(=O)CCC(=O)c2ccc(Br)cc2)cc1 | 8.36% (inactive) | 
O=c1cc(O)c(-c2cccc(C(F)(F)F)c2)c(Cl)[nH]1 | -13.8% (inactive) | 
Cc1c(CNCCc2ccccc2)c(C(=O)O)c(C)n1-c1ccccc1 | -6.22% (inactive) | 
CCOc1ccc(S(=O)(=O)NCCSc2ccccc2)cc1 |  | inactive
CCc1ccccc1NC(=O)CN1CCN(C(=O)c2cc(C3CC3)nn2-c2ccccc2)CC1 |  | 23.1 µM (active)
Cc1ccc(-c2csc(NC(=O)c3cnccn3)n2)cc1C | -9.21% (inactive) | 
C=CCNC(=O)/C(=C\c1cccc([N+](=O)[O-])c1)NC(=O)c1ccccc1 | 2.93% (inactive) | 
CCOC(=O)C1(Cc2cccc(OC)c2)CCN(C(C)CC(C)(C)O)CC1 (centres undefined) | -28.5% (inactive) | 
O=C1c2cccc3cccc(c23)C(=O)N1c1cccc(O)c1 | -6.3% (inactive) | 
COc1ccc(CN2CN(C3CCCC3)CSC2=S)cc1 |  | 4.61 µM (active)
COc1ccc(-c2cc(C(=O)NCCCn3ccnc3)no2)cc1 | -20.9% (inactive) | 
S=C(NN=Cc1ccccn1)Nc1ccccn1 |  | 1.46 µM (active)
CC(=O)c1ccc(NC(=O)CSc2nnc(NC(=O)Nc3ccccc3)s2)cc1 | -28.6% (inactive) | 
O=C1CC(c2ccccc2)=NN1c1ccc([N+](=O)[O-])cc1 |  | 16.4 µM (active)

SMILES | activity change, negative = growth inhibition | Potency
COCCCN1C(=O)c2ccc(C(=O)Nc3ccc(OC)cc3OC)cc2C1=O | 3.04% (inactive) | 
O=S(=O)(NC1CC2CCC1C2)c1ccc(Cl)cc1 (centres undefined) | -3.07% (inactive) | 
CCOc1ccc2c(=O)c(-c3ccc4c(c3)OCCCO4)c(C)oc2c1 |  | 13 µM (active)
O=C(CN(CC1CCCO1)C(=O)CNS(=O)(=O)c1ccccc1)NCc1ccccc1 (centres undefined) | -29.5% (inactive) | 
NC(=O)C1CCN(C(=O)c2cccc(NC(=O)c3nsc4ccccc34)c2)CC1 |  | 16.4 µM (active)
Cc1cc(Cl)nc(NC(=O)Nc2cccc(Cl)c2)n1 | -24.8% (inactive) | 
COc1ccc(NC(=O)CSc2nc(NS(=O)(=O)c3ccc(C)cc3)cc(=O)[nH]2)cc1 | -23.2% (inactive) | 
O=C(Nc1ccc(S(=O)(=O)Nc2ncccn2)cc1)C12CC3CC(CC(C3)C1)C2 | 3.99% (inactive) | 
COc1ccc(CCNS(=O)(=O)c2cn(C)nc2C)cc1 | 21.6% (inactive) | 
CCO[C@H]1OC(C(=O)NCc2ccccc2)=C[C@@H](c2coc3ccccc3c2=O)[C@@H]1CCCO |  | 9.2 µM (active)
O=C(Oc1cccnc1)c1cc2ccccc2oc1=O | -3.98% (inactive) | 
O=C(CCc1ccc(S(=O)(=O)NC2CCCCC2)cc1)NCc1ccccc1 | -22.2% (inactive) | 
CCOC(=O)C1CCN(C(=O)C2CCCN(S(=O)(=O)c3ccc(OC)c(Cl)c3)C2)CC1 (centres undefined) |  | 11.6 µM (active)
CCCCC(=O)N/N=C(\C)CC(=O)Nc1cc(Cl)ccc1OC | 4.59% (inactive) | 
O=C(Nc1cccnc1Cl)c1cc(-c2ccccc2O)on1 | -23.4% (inactive) | 
CC(/C=C/c1ccccc1)=N\NC(=O)C1CC1(C)c1ccccc1 (centres undefined) |  | 18.4 µM (active)
COc1cccc(/C=C/c2ccc3ccccc3n2)c1OC(C)=O |  | 16.4 µM (active)
CN(C)S(=O)(=O)c1ccc(C(=O)N(Cc2cccnc2)c2nc3c(F)cc(F)cc3s2)cc1 | -27.9% (inactive) | 
O=C(NC1CCCC1)C(c1ccc(Cl)cc1)N(C(=O)c1csnn1)C1CC1 (centres undefined) | -8.07% (inactive) | 
O=C(NC1CCCC1)C1CC(=O)N(c2ccc(F)cc2)C1 (centres undefined) | -12.7% (inactive) | 
COCCn1c(=O)c(-c2cc(F)cc(F)c2)nc2cncnc21 | 10.5% (inactive) | 
O=C1CCC(=O)N1c1ccc(NCCc2ccccc2F)c([N+](=O)[O-])c1 | -18% (inactive) | 
C/C(CC(=O)Nc1cccc(F)c1)=N\NC(=O)C(=O)NC1CCCCC1 | -22.7% (inactive) | 

SMILES | activity change, negative = growth inhibition | Potency
CC(=O)NC1(c2ccc(F)cc2)CCN(C(=O)c2c(F)cccc2F)CC1 | -1.26% (inactive) | 
CCCc1nc(SCC(=O)Nc2ccccc2OC)c2c(=O)n(C)c(=O)n(C)c2n1 |  | 23.1 µM (active)
COc1ccccc1N1CCC(N2CCN(CC(C)(C)C)C(CCO)C2)CC1 (centres undefined) | -21.9% (inactive) | 
Cc1ccc(-c2nnc(SC(C)C#N)n2N)cc1 (centres undefined) | -11.7% (inactive) | 
O=S1(=O)CCC(NC(=S)SCc2ccccc2Br)C1 (centres undefined) |  | 18.4 µM (active)
Cc1c(CC(=O)NCCCCCC(=O)O)c(=O)oc2cc3occ(-c4ccccc4)c3cc12 | -18.2% (inactive) | 
Cc1ccc(NC(=O)OCCNC(=O)c2ccncc2)cc1 | -1.06% (inactive) | 
O=C(Cn1nnc(-c2ccc(CN3CCOCC3)cc2)n1)NC1CCCCC1 | -2.3% (inactive) | 
Cn1c(=O)[nH]c(=O)c2c1nc(NCCCn1ccnc1)n2Cc1cccc(Br)c1 | -8% (inactive) | 
NC(=O)Cc1nc2scc(-c3ccc(Cl)cc3)c2c(=O)[nH]1 | -7.87% (inactive) | 
Nc1nnc(C2CCCC2)s1 | 1.87% (inactive) | 
CCN1C[C@@H]2[C@@H]3C(=O)N(Cc4ccccc4)C(=O)[C@@H]3[C@](C)(C1=O)N2C(=O)c1ccc(C(C)(C)C)cc1 | -28% (inactive) | 
Cc1ccc(N(CCC(=O)O)S(=O)(=O)c2cccc(C(F)(F)F)c2)cc1 | 0.617% (inactive) | 
Cc1cccc(NC(=O)CN2C(=O)c3ccccc3C2=O)c1C | 1.62% (inactive) | 
COC(=O)CNc1nc(Cl)nc(N2CCC(C)CC2)n1 | 2.62% (inactive) | 
Cn1c(=O)c2ccccc2n(CC(=O)Nc2ccc3c(c2)OCCO3)c1=O |  | 9.2 µM (active)
CC(=O)Nc1ccc(S(=O)(=O)N2CCn3cccc3C2C)cc1 (centres undefined) | 7.81% (inactive) | 
C=CCN1C(=O)C(Cc2cccc(Cl)c2)S/C1=N/N=C/c1ccco1 (centres undefined) | -27.6% (inactive) | 
Cc1cc(C(=O)N/N=C\C(Br)=C\c2ccccc2)c(C)o1 |  | 16.4 µM (active)
Cc1nc2sccn2c(=O)c1S(=O)(=O)NCCc1ccccc1 | -9.8% (inactive) | 
Cc1nc2ccccc2nc1N/N=C/c1ccc(O)cc1O |  | 4.11 µM (active)
CCCNC(=O)c1c(Cl)cnn1-c1ccc(C)cc1 | -16% (inactive) | 
CSc1ncccc1C(=O)N1CCCC(CCC(=O)NCc2ccccc2F)C1 (centres undefined) | 1.92% (inactive) | 
